# Data as given in the supplement of paper PMC6135742.
# Structures can show the parent of a compound that is named as a salt. ± gives the standard deviation of the averaged measurements. In all, about 2,600 compounds were measured (“MBP+ mature oligodendrocyte number relative to DMSO vehicle control”: median about -0.34, highest 2% from about 13 on). For the sample, the highest values were picked, then their nearest neighbours and some compounds at random.
# Tested on: jimpy (Plp1 jimpy) mouse iPSC-derived oligodendrocyte progenitor cells
# Test: MBP+ mature oligodendrocyte number relative to DMSO vehicle control (SDs above negative control mean); higher = more surviving jimpy oligodendrocytes (rescue)
# Conditions: 10 µM; 3 days
# Description: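 Primary phenotypic screen of >3,000 bioactive compounds (Selleck L1700 and Sigma LO1280 libraries) at a single dose of 10 µM. Compounds were added to jimpy (Plp1 mutant) mouse iPSC-derived OPCs at the start of thyroid hormone-induced oligodendrocyte differentiation, one well per compound in 384-well plates. After 3 days cells were stained for MBP, Sox10 and DAPI and imaged with an Operetta system. MBP+ oligodendrocyte number and total cell number were expressed as the number of SDs above the mean of the DMSO negative control on the same plate (n=16 control wells per plate). Hits were defined as >=4 SD for oligodendrocytes and >=2 SD for total cells.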
row,SMILES,MBP+ mature oligodendrocyte number
1,CC(C)C[C@H](C(=O)O)c1cc(-c2ccc(C(F)(F)F)cc2)cc(-c2ccc(C(F)(F)F)cc2)c1,25.5
2,CC(C(=O)O)c1ccc(-c2ccccc2)c(F)c1 (configuration not stated) [Flurbiprofen],-0.0169
3,C/C(O)=C(\C#N)C(=O)Nc1ccc(C(F)(F)F)cc1 [Teriflunomide],0.913
4,C=CC(=O)N1CCC[C@@H](n2nc(-c3ccc(Oc4ccccc4)cc3)c3c(N)ncnc32)C1,0.104
5,Cc1ccc(C(=O)N(CCCN)[C@@H](c2oc3cc(Cl)ccc3c(=O)c2Cc2ccccc2)C(C)C)cc1,< -4.81
6,Cc1cccc(CN2CCN(C(c3ccccc3)c3ccc(Cl)cc3)CC2)c1 (configuration not stated) [Meclizine 2HCl],-4.88
7,"c1ccc(CN2CCC3(CCCc4ccccc43)CC2)cc1 [L-687,384 hydrochloride]",0.735
8,Cc1nn(-c2ccccc2)c(C)c1C=NN1CCN(Cc2ccccc2)CC1,14.2 ± 1.6
9,Nc1n[n+]([O-])c2ccccc2[n+]1[O-] [Tirapazamine],-2.44
10,O=c1sn(-c2cccc3ccccc23)c(=O)n1Cc1ccccc1 [Tideglusib],-0.769
11,NNC(=O)CSc1nc2scc(-c3ccccc3)c2c(=O)n1-c1ccccc1,-0.637
12,OC(CCN1CCCCC1)(c1ccccc1)C1CC2C=CC1C2 (configuration not stated) [Biperiden hydrochloride],2.59
13,OC(CCN1CCCCC1)(c1ccccc1)C1CCCCC1 (configuration not stated) [Trihexyphenidyl hydrochloride],-0.104
14,OC(CCN1CCCCC1)(c1ccccc1)C1CC2C=CC1C2 (configuration not stated) [Biperiden HCl],13.7
15,O=c1cc(-c2cccc3c2Sc2ccccc2S3)oc(N2CCOCC2)c1,-3.99
16,C[N+]1(C)CCC(OC(=O)C(c2ccccc2)c2ccccc2)CC1,0.467
17,O=C(O)c1ccccc1 [Benzoic Acid],0.66
18,C[N+]1(C)CCC(OC(=O)C(c2ccccc2)c2ccccc2)CC1 [4-DAMP methiodide],2.86
19,C[N+]1(C)CCC(=C(c2ccccc2)c2ccccc2)CC1 [Diphemanil Methylsulfate],19.2

row,SMILES,MBP+ mature oligodendrocyte number
1,C=C1CC[C@H](O)C/C1=C/C=C1\CCC[C@]2(C)[C@@H]([C@H](C)CCCC(C)C)CC[C@@H]12 [Vitamin D3],5.56
2,C=C1/C(=C\C=C2/CCC[C@]3(C)[C@@H]([C@H](C)/C=C/[C@H](C)C(C)C)CC[C@@H]23)C[C@@H](O)C[C@@H]1O [Doxercalciferol],8.14
3,C=C1CC[C@H](O)C/C1=C/C=C1\CCC[C@]2(C)[C@@H]([C@H](C)/C=C/[C@H](C)C(C)C)CC[C@@H]12 [Vitamin D2],21.5
4,CCCCCCCCCCCCCCSCC(=O)O [Tetradecylthioacetic acid],0.00298
5,CCCCC[C@H](O)/C=C/[C@H]1[C@H](O)CC(=O)[C@@H]1CCCCCCC(=O)O [Alprostadil],0.793
6,CCCCC(F)(F)[C@@]1(O)CC[C@H]2[C@@H](CC(=O)[C@@H]2CCCCCCC(=O)O)O1 [Lubiprostone],25.2
7,Cc1cnc(-c2cc(N3CCN(C(=O)CCS(C)(=O)=O)CC3)ncc2Cl)c(C)c1,0.184
8,CC(C)(C(=O)O)c1ccc(C(O)CCCN2CCC(C(O)(c3ccccc3)c3ccccc3)CC2)cc1 (configuration not stated) [Fexofenadine hydrochloride],0.659
9,CC(C)(C(=O)O)c1ccc(C(O)CCCN2CCC(C(O)(c3ccccc3)c3ccccc3)CC2)cc1 (configuration not stated) [Fexofenadine HCl],1.53
10,CC(C(O)c1ccc(O)cc1)N1CCC(Cc2ccccc2)CC1 (configuration not stated) [Ifenprodil Tartrate],20.3
11,CC(C)(C)c1ccc(C(O)CCCN2CCC(C(O)(c3ccccc3)c3ccccc3)CC2)cc1 (configuration not stated) [Terfenadine],< -3.85
12,C[C@@H](CN1CCC(Cc2ccccc2)CC1)[C@@H](O)c1ccc(O)cc1 [Ro 25-6981 hydrochloride],14.6
13,CC(NCCc1ccc(O)cc1)C(O)c1ccc(O)cc1 (configuration not stated) [Ritodrine HCl],-0.164
14,CC(C(O)c1ccc(O)cc1)N1CCC(Cc2ccccc2)CC1 (configuration not stated) [Ifenprodil tartrate],8.03
15,CC(NCCc1ccc(O)cc1)C(O)c1ccc(O)cc1 (configuration not stated) [Ritodrine hydrochloride],1.15
16,C[C@H](N[C@@H](CCc1ccccc1)C(=O)O)C(=O)N1CCC[C@H]1C(=O)O [Enalaprilat Dihydrate],-0.467
17,C[C@H](N[C@@H](CCc1ccccc1)C(=O)O)C(=O)N1CCC[C@H]1C(=O)O [Enalaprilat dihydrate],0.574
18,CC(=Cc1ccc(C(=O)O)cc1)c1ccc2c(c1)C(C)(C)CCC2(C)C,0.539
